From PubChem BioAssay (NCATS)
Results filed as inconclusive are left out. Active and inactive are the calls of the source. Unless noted, calls come from the whole dose curve.

Legend:
[1] = biological target: Alpha-galactosidase (Coffea arabica) (UniProt Q42656); assay: Counterscreen for Glucocerebrosidase Inhibitors: qHTS Assay for Coffee Bean alpha-Galactosidase at pH 4.5 (AID 957; active = well fitted curve in the direction sought with a large enough effect; an effect the other way counts as inactive or inconclusive;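 note: series mostly up to about 77 µM; plate controls were enzyme alone for no effect and no enzyme for full effect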)
How it was run: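 Green coffee bean enzyme (2 nM final) was incubated with compounds (0.7 nM to 77 uM) and 4-methylumbelliferyl alpha-D-galactopyranoside (80 uM final) in 50 mM citric acid, 0.005% Tween-20, pH 4.5, 20 min at room temperature; AC50 from Hill fits.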

[2] = biological target: Alpha-galactosidase (Coffea arabica) (UniProt Q42656); assay: Counterscreen for Glucocerebrosidase Inhibitors: qHTS Assay for Coffee Bean alpha-Galactosidase at pH 5.9 (AID 998; active = well fitted curve in the direction sought with a large enough effect; an effect the other way counts as inactive or inconclusive;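 note: plate controls were uninhibited enzyme for no effect and no-enzyme basal signal for full effect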)
How it was run: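 Green coffee bean enzyme (2 nM final) was incubated with compounds (0.7 nM–77 uM) and 4-methylumbelliferyl alpha-D-galactopyranoside (80 uM) in citrate buffer pH 5.9, 20 min at room temperature. High-pH stop; fluorescence 365/440 nm; AC50 from Hill fits.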

[3] = Inducers of the Endoplasmic Reticulum Stress Response (ERSR) in human glioma: Validation (AID 504836; active = well fitted curve in the direction sought with a large enough effect; an effect the other way counts as inactive or inconclusive; note: 0% is about no effect)
How it was run: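 Stably transfected U87-MG human glioma cells carrying a GRP78-based luminescent sensor were seeded at 1000 cells/well, pin-dosed with compounds and incubated 16 h. Luciferase reagent was then added, and end-point luminescence was read after 10 min at room temperature.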

[4] = qHTS for Inhibitors of the Functional Ribonucleoprotein Complex (vRNP) of Lassa (LASV) Arenavirus: LASV Primary Screen - GLuc reporter signal (AID 1347082; calls by dose curve; tested in HEK293 reporter line; note: series mostly up to about 57 µM; % is set by controls: 0 for no effect and ±100 for the full control effect; nearly all actives have a fitted effect of over 60% in size)
[5] = qHTS for Inhibitors of the Functional Ribonucleoprotein Complex (vRNP) of Lassa (LASV) Arenavirus: Viability assay - alamar blue signal for LASV Primary Screen (AID 1347083; calls by dose curve; tested in HEK293 reporter line; note: series mostly up to about 57 µM; % is set by controls: 0 for no effect and ±100 for the full control effect; nearly all actives have a fitted effect of over 80% in size)
[6] = qHTS for Inhibitors of the Functional Ribonucleoprotein Complex (vRNP) of Lymphocytic Choriomeningitis Arenaviruses (LCMV): Viability assay - alamar blue signal for LCMV Primary Screen (AID 1347085; calls by dose curve; tested in HEK293 reporter line; note: series mostly up to about 57 µM; % is set by controls: 0 for no effect and ±100 for the full control effect; nearly all actives have a fitted effect of over 80% in size)
[7] = biological target: Nucleoprotein (Lymphocytic choriomeningitis virus (strain Armstrong)) (UniProt P09992); assay: qHTS for Inhibitors of the Functional Ribonucleoprotein Complex (vRNP) of Lymphocytic Choriomeningitis Arenaviruses (LCMV): LCMV Primary Screen - GLuc reporter signal (AID 1347086); note: series mostly up to about 57 µM; % is set by controls: 0 for no effect and ±100 for the full control effect; nearly all actives have a fitted effect of over 70% in size
[8] = biological target: Bile acid receptor (Homo sapiens) (UniProt Q96RI1); assay: qHTS assay for small molecule agonists of farnesoid X receptor signaling (AID 588527); conditions: HEK293T FXR-UAS-bla, beta-lactamase ratio, 16 h; activation: stronger effect = higher value;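 note: series mostly up to about 77 µM; 0% = vehicle basal and 100% = reference agonist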
How it was run: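 FXR-UAS-bla HEK293T cells (10% dialyzed FBS) preincubated 5-7 h at 37 C, then compounds at up to 92 uM for 16 h at 37 C. CCF4 beta-lactamase read-out after 2 h RT. Normalized to chenodeoxycholic acid (100 uM) and DMSO; Hill fit gave EC50 and efficacy.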

[9] = biological target: Peroxisome proliferator-activated receptor delta (Homo sapiens) (UniProt Q03181); assay: qHTS assay for small molecule agonists of peroxisome proliferator-activated receptor delta signaling (AID 588534);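 note: 0% = DMSO basal wells and 100% = positive control agonist at 10 µM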
How it was run: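 Cell-based beta-lactamase reporter assay run in agonist mode: cells seeded and incubated 5 hrs at 37 C, compounds added and incubated 18 hrs at 37 C. CCF4 dye fluorescence read after 2 hrs at RT; EC50 and efficacy from Hill fits.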

[10] = biological target: Bile acid receptor (Homo sapiens) (UniProt Q96RI1); assay: qHTS assay for small molecule antagonists of farnesoid X receptor signaling (AID 588526); note: % is set by controls: 0 for no effect and ±100 for the full control effect
How it was run: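 Concentration-response titrations were fitted to the Hill equation for half-maximal inhibition and maximal response, with data normalised to 50 uM chenodeoxycholic acid and DMSO control wells. Cells: FXR-UAS-bla HEK293T, dialyzed FBS.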

[11] = biological target: Glucocorticoid receptor (Homo sapiens) (UniProt P04150); assay: qHTS assay for small molecule agonists of glucocorticoid receptor signaling (AID 588532; active = well fitted curve in the direction sought with a large enough effect in the signal ratio, with a control signal flat; the % refers to the signal ratio;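 note: 100% = dexamethasone at 0.1 µM and 0% = DMSO only wells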); conditions: HeLa MMTV-bla, beta-lactamase ratio, agonist, 18 h; stronger effect = higher value; percent of dexamethasone control, DMSO zero
How it was run: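 Stimulation of a glucocorticoid response element-driven beta-lactamase gene was measured in HeLa cells. Responses were scaled between DMSO basal and 0.1 uM dexamethasone, then fitted for half-maximal stimulation.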

[12] = biological target: Glucocorticoid receptor (Homo sapiens) (UniProt P04150); assay: qHTS assay for small molecule antagonists of glucocorticoid receptor signaling (AID 588533; active = well fitted inhibition curve with a large enough effect in the signal ratio, with a control signal flat, not every such curve was filed as active; the % refers to the signal ratio;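 note: cells stimulated with 2 nM dexamethasone as agonist; % is set by controls: 0 for no effect and ±100 for the full control effect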)
How it was run: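 Antagonist-mode qHTS: compound titrations added to GRE-bla HeLa cells, then dexamethasone 2 nM final; 18 h, 37 C. CCF4 FRET fluorescence normalized to dexamethasone and DMSO; IC50 from Hill fit.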

[13] = qHTS assay for small molecule antagonists of peroxisome proliferator-activated receptor delta signaling (AID 588535; active = well fitted inhibition curve with a large enough effect in the signal ratio, with a control signal flat, not every such curve was filed as active; the % refers to the signal ratio;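 for max response: cells co-treated with a PPAR-delta agonist as stimulator during compound exposure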); conditions: HEK293T PPARd-UAS-bla, beta-lactamase FRET ratio, 18 h; 460 nm channel
How it was run: (§1)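 GeneBLAzer PPAR-delta-UAS-bla HEK293T cells in medium with 2% charcoal/dextran FBS were preincubated 5 hrs at 37 C, then given compounds, incubated 18 hrs at 37 C, and read by CCF4 beta-lactamase fluorescence; IC50 from Hill fits.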

[14] = biological target: Peroxisome proliferator-activated receptor delta (Homo sapiens) (UniProt Q03181); assay: as above
How it was run: as §1

[15] = biological target: Peroxisome proliferator-activated receptor gamma (Homo sapiens) (UniProt P37231); assay: qHTS assay for small molecule agonists of peroxisome proliferator-activated receptor gamma signaling (AID 588536; active = well fitted curve in the direction sought with a large enough effect in the signal ratio, with a control signal flat, not every such curve was filed as active; the % refers to the signal ratio;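 note: 0% = DMSO basal wells and 100% = rosiglitazone at 2 µM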)
How it was run: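 GeneBLAzer PPAR-gamma-UAS-bla HEK293 cells in 1% charcoal/dextran-treated FBS medium were treated 16 h at 37 C with compounds. Beta-lactamase activity was read by CCF4 ratio (460/530 nm). Response was normalized to 2 uM rosiglitazone (100%) and DMSO, then Hill-fitted for EC50 and efficacy.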

[16] = biological target: Peroxisome proliferator-activated receptor gamma (Homo sapiens) (UniProt P37231); assay: qHTS assay for small molecule antagonists of peroxisome proliferator-activated receptor gamma signaling (AID 588537; active = well fitted inhibition curve with a large enough effect in the signal ratio, with a control signal flat, not every such curve was filed as active; the % refers to the signal ratio;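 note: reporter cells co-stimulated with 50 nM rosiglitazone agonist during compound treatment; % of control where 0% means no effect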)
How it was run: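 PPAR-gamma-UAS-bla HEK293 cells (3000/well, 1% charcoal/dextran-stripped FBS) were preincubated 6-6.5 h at 37 C, given titrated compounds, then stimulated with 50 nM rosiglitazone for 16 h. Beta-lactamase activity was read with CCF4 dye; IC50 came from Hill fits.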

[17] = biological target: Vitamin D3 receptor (Homo sapiens) (UniProt P11473); assay: qHTS assay for small molecule antagonists of vitamin D receptor signaling (AID 588541);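 note: receptor activated by calcitriol during compound treatment; series mostly up to about 77 µM; % is set by controls: 0 for no effect and ±100 for the full control effect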
How it was run: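 VDR-UAS-bla HEK293T cells (2000/well, 2% charcoal-stripped FBS) were treated with titrated compounds plus 1-alpha,25-dihydroxyvitamin D3 (50 nM or 3 nM final) for 16 h at 37 C. CCF4 beta-lactamase fluorescence was read; Hill fits gave IC50.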

[18] = qHTS assay for small molecule agonists of retinoid X receptor alpha signaling (AID 588544); conditions: HEK293T RXRa-UAS-bla, beta-lactamase reporter, 18 h; 530 nm emission;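 for activation: 0% = DMSO basal wells and 100% = reference agonist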
[19] = biological target: Retinoic acid receptor RXR-alpha (Homo sapiens) (UniProt P19793); assay: as above
[20] = biological target: Thyroid hormone receptor beta (Homo sapiens) (UniProt P10828); assay: qHTS assay for small molecule agonists of thyroid hormone receptor beta signaling (AID 588545)
How it was run: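 Cells (2500/well) were seeded, incubated 4 hrs at 37 C, dosed with a compound series, incubated 18 hrs, loaded with CCF4 dye for 2 hrs at RT, then read for fluorescence. Data were scaled between DMSO (0%) and 10 nM T3 (100%).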

[21] = qHTS assay for small molecule antagonists of retinoid X receptor alpha signaling (AID 588546; active = well fitted inhibition curve with a large enough effect in the signal ratio, with a control signal flat, not every such curve was filed as active; the % refers to the signal ratio;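 note: cells stimulated with 9-cis-retinoic acid as agonist; % is set by controls: 0 for no effect and ±100 for the full control effect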); conditions: HEK293T RXRa-UAS-bla, beta-lactamase ratio, antagonist mode; measured here: W530 green channel, cytotoxicity proxy
How it was run: (§2)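 Beta-lactamase reporter inhibition, read as CCF4 fluorescence ratio (ex 405, em 460/530 nm) after 2 h at RT. HEK293T UAS-bla cells, 2500/well, were stimulated with 9-cis-RA at 500 or 100 nM final alongside test compound for 18 h at 37 C.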

[22] = biological target: Retinoic acid receptor RXR-alpha (Homo sapiens) (UniProt P19793); assay: as above; conditions: HEK293T RXRa-UAS-bla, beta-lactamase ratio, antagonist mode
How it was run: as §2

[23] = qHTS assay for small molecule activators of the nuclear factor-kappa B (NF-kB) signaling pathway (AID 651749; active = well fitted activation curve with a large enough effect in the signal ratio; the % refers to the signal ratio; note: series mostly up to about 77 µM; % of control where 0% means no effect); conditions: NF-kB-bla ME-180 cells, beta-lactamase FRET ratio, 16 h; activation: stronger effect = higher value
How it was run: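 ME-180 cells stably carrying a beta-lactamase reporter under an NF-kB response element were exposed to compound or DMSO vehicle for 16 hr at 37C, 5% CO2. Pathway activation was read by FRET, since reporter expression disrupts FRET.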

[24] = qHTS assay for environmental chemicals that activate the Aryl hydrocarbon Receptor (AhR) signaling pathway (AID 651777; active = well fitted curve in the direction sought with a large enough effect; an effect the other way counts as inactive or inconclusive; note: % of control where 0% means no effect; nearly all actives have a fitted effect of over 15% in size); conditions: 1A2-DRE human hepatoma cells, luciferase, 24 h; activation: stronger effect = higher value
How it was run: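 Human hepatoma 1A2-DRE cells, stably carrying a dioxin response element and CYP1A2 promoter driving luciferase, were exposed to compounds for 24 hr at 37 C and 5% CO2. Luciferase signal was then read after 30 min One-Glo at room temperature.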

[25] = biological target: Peroxisome proliferator-activated receptor alpha (Homo sapiens) (UniProt Q07869); assay: qHTS assay for small molecule agonists of the peroxisome proliferator-activated receptor alpha (PPARalpha) signaling pathway (AID 651778; active = well fitted curve in the direction sought with a large enough effect; an effect the other way counts as inactive or inconclusive; note: % of control where 0% means no effect); conditions: PathHunter PPARalpha complementation, chemiluminescence, 6 h; stronger effect = higher value
How it was run: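 Cells plated at 2,000/well and held overnight at 37 C, 5% CO2, then compound added by pin tool for 6 hr; after PathHunter detection reagent and 60 min at room temperature, chemiluminescence from enzyme complementation was read.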

[26] = qHTS assay for small molecule agonists of the antioxidant response element (ARE) signaling pathway measured by Nrf2-dependant transcriptional activity - cell viability counter screen (AID 720653; active = well fitted curve in the direction sought with a large enough effect in the repeat runs; an effect the other way counts as inactive or inconclusive; note: % is set by controls: 0 for no effect and ±100 for the full control effect); conditions: ARE-bla HepG2 viability, CellTiter-Glo ATP luminescence, 16 h; max response: stronger effect = lower value
How it was run: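 ARE-bla HepG2 cells (2,000/well) rested 5 hrs at 37C/5% CO2, then exposed to compounds in DMSO for 16 hrs. Viability was read in the same wells as intracellular ATP by luminescence, 30 min at room temperature after reagent addition.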

[27] = qHTS assay for cell viability of HEK293 cells (AID 743288; active = well fitted curve in the direction sought with a large enough effect; an effect the other way counts as inactive or inconclusive; note: % is set by controls: 0 for no effect and ±100 for the full control effect; nearly all actives have a fitted effect of over 50% in size); conditions: ATP luminescence (CellTiter-Glo), 18 h; max response: stronger effect = lower value
How it was run: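 HEK293 parental, 2,000 cells/well; ≥5 h pre-incubation 37 C; pintool compound addition; 18 h, 37 C; CellTiter-Glo 30 min RT; luminescence read.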

[28] = qHTS assay for cell viability of the p53RE-bla HCT-116 cell line (AID 743292; active = well fitted curve in the direction sought with a large enough effect; an effect the other way counts as inactive or inconclusive; note: % is set by controls: 0 for no effect and ±100 for the full control effect; nearly all actives have a fitted effect of over 55% in size)
How it was run: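 CellSensor p53RE-bla HCT-116 cells, 4,000/well, preincubated 5 h at 37 C, then exposed to compounds in DMSO for 16 h at 37 C. Viability read as CellTiter-Glo luminescence (intracellular ATP) after 30 min at room temperature.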

[29] = biological target: Nuclear receptor subfamily 1 group I member 2 (Rattus norvegicus) (UniProt Q9R1A7); assay: qHTS assay for small molecule activators of the rat pregnane X receptor (rPXR) signaling pathway (AID 651751; call rule not given here; note: 0% is about no effect); conditions: rPXR reporter cells, luciferase (One-Glo), 24 h
[30] = qHTS assay for small molecule activators of the human pregnane X receptor (PXR) signaling pathway (AID 720659; call rule not given here; note: 0% is about no effect)

Sequence of Peroxisome proliferator-activated receptor delta (Homo sapiens) (Q03181 whole entry, looked up): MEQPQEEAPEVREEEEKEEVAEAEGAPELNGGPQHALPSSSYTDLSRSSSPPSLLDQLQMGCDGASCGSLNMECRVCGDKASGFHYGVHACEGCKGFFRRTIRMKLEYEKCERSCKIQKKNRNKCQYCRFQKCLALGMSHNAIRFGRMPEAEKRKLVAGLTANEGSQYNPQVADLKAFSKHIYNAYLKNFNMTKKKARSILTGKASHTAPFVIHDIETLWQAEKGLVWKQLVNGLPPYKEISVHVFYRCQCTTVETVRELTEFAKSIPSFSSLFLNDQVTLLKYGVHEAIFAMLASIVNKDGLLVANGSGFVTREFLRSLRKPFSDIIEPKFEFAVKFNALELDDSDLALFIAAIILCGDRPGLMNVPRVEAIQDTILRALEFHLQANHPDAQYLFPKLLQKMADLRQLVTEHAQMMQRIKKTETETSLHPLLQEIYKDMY
Sequence of Bile acid receptor (Homo sapiens) (Q96RI1 whole entry, looked up): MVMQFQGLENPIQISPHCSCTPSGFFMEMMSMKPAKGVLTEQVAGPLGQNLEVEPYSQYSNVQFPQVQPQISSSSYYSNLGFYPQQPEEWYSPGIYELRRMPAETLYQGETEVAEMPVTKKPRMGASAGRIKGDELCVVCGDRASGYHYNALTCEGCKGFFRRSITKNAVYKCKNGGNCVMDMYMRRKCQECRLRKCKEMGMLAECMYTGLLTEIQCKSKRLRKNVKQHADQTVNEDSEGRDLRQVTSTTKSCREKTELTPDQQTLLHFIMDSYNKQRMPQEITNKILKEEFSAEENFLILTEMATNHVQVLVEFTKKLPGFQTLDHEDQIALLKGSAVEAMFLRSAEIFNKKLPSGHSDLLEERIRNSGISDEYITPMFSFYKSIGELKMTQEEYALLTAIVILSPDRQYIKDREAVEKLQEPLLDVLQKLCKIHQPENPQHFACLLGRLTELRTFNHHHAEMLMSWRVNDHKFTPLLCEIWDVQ
Sequence of Nucleoprotein (Lymphocytic choriomeningitis virus (strain Armstrong)) (P09992 whole entry, looked up): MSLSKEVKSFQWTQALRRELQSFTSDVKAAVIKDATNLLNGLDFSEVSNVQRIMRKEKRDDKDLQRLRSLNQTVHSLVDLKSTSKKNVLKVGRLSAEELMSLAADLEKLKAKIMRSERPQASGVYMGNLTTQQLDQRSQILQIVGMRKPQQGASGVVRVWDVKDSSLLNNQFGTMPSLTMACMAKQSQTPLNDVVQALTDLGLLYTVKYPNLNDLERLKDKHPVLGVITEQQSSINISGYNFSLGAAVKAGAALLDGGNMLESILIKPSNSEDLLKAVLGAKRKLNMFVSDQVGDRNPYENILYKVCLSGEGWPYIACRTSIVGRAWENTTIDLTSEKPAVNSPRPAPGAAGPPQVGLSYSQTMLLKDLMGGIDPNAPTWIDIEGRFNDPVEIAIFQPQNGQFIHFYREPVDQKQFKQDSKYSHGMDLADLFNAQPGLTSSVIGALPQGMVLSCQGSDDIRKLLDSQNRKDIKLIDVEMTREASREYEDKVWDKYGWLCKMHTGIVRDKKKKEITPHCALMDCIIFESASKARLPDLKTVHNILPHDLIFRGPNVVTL
Sequence of Glucocorticoid receptor (Homo sapiens) (P04150 whole entry, looked up): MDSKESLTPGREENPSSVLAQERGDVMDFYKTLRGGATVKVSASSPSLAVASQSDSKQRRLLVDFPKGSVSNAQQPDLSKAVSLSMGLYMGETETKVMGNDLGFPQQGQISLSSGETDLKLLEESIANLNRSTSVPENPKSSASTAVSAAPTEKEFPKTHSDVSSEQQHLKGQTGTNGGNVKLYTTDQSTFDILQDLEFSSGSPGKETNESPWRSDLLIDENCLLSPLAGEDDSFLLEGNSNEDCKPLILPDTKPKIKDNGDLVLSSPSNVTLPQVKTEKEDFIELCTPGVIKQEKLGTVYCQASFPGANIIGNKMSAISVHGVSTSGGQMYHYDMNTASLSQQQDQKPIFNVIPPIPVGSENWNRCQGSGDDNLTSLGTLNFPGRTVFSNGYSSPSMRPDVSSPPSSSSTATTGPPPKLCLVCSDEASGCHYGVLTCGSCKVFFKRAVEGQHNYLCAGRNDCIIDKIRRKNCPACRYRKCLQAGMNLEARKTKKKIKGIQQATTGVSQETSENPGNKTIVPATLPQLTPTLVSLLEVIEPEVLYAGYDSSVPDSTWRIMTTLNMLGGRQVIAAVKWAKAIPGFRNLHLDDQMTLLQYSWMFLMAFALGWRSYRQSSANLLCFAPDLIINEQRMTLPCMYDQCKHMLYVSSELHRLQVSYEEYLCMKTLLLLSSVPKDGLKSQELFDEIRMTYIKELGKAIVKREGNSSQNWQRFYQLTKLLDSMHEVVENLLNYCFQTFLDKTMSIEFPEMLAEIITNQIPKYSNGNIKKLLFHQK
Sequence of Peroxisome proliferator-activated receptor gamma (Homo sapiens) (P37231 whole entry, looked up): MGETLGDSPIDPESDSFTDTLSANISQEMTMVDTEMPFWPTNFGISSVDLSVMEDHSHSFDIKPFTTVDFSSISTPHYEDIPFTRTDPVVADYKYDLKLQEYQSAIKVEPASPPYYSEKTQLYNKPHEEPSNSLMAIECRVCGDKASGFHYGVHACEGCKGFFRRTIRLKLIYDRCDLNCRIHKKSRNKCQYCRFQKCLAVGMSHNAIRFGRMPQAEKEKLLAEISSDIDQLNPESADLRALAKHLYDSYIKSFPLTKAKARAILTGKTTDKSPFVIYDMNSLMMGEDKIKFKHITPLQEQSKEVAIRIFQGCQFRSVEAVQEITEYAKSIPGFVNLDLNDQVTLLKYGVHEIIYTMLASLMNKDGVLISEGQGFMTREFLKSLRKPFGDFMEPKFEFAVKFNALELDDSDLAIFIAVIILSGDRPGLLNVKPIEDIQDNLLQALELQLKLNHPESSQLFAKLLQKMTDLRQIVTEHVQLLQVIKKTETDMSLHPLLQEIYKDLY
Sequence of Alpha-galactosidase (Coffea arabica) (Q42656 whole entry, looked up): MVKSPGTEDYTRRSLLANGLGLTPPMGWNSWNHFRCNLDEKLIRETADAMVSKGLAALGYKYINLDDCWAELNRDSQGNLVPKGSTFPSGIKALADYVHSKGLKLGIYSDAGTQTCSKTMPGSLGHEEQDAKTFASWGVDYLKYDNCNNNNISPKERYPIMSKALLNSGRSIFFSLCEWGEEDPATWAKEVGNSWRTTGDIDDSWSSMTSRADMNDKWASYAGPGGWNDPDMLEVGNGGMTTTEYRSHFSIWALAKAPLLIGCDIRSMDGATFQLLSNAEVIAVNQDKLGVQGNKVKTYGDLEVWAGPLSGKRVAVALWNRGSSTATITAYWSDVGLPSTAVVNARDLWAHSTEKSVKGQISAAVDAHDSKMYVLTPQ
Sequence of Retinoic acid receptor RXR-alpha (Homo sapiens) (P19793 whole entry, looked up): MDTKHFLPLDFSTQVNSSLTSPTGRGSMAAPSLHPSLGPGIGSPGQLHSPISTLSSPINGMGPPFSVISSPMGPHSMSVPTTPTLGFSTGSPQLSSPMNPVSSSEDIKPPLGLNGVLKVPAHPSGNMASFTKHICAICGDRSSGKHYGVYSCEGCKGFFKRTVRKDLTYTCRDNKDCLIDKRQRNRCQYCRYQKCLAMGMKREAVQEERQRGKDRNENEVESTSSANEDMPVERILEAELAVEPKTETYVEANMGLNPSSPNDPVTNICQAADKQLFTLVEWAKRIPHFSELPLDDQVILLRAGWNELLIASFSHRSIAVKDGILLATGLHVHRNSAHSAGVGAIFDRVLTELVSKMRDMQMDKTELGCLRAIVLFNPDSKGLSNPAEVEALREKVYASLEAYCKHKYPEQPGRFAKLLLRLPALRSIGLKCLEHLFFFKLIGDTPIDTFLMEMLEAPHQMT
Sequence of Peroxisome proliferator-activated receptor alpha (Homo sapiens) (Q07869 whole entry, looked up): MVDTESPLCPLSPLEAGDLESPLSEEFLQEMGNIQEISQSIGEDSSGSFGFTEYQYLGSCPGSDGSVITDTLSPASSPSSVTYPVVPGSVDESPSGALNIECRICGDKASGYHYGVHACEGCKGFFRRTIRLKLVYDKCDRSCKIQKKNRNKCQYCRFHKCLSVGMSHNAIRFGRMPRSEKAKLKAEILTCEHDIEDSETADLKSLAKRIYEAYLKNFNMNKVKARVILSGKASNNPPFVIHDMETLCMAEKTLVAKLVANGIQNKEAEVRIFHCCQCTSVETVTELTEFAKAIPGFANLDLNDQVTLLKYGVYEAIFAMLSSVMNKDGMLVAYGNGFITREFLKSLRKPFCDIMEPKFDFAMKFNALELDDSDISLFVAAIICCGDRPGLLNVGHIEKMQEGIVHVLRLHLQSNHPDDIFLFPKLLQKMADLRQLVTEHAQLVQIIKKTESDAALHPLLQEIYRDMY
Sequence of Vitamin D3 receptor (Homo sapiens) (P11473 whole entry, looked up): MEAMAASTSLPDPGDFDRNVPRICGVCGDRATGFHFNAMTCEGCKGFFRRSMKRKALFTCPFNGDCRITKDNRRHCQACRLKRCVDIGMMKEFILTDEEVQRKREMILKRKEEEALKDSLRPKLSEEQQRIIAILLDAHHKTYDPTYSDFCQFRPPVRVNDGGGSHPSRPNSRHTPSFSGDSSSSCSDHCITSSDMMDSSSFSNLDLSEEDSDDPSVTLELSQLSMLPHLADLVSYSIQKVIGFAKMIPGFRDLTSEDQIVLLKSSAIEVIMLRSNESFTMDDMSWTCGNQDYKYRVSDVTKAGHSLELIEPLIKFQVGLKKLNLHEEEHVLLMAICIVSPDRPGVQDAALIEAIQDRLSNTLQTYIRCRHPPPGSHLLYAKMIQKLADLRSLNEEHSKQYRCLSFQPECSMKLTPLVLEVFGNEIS
Sequence of Thyroid hormone receptor beta (Homo sapiens) (P10828 whole entry, looked up): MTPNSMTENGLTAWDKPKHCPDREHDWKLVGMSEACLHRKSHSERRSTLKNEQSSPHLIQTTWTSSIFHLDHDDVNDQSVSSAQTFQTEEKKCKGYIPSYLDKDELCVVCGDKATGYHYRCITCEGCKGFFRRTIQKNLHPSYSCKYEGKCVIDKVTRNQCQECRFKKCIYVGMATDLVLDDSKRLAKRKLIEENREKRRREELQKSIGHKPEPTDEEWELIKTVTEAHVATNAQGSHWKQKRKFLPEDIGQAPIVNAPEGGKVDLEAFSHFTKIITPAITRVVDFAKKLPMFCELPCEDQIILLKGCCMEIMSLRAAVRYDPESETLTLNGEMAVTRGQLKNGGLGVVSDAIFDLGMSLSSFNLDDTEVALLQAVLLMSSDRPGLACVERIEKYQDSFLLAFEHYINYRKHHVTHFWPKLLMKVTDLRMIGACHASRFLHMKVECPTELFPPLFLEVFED

CCN1C(=O)C=CC1=O
inactive: outcome [1] | outcome [2] | outcome [3] | Potency [4] | Potency [5] | Potency [6] | Potency [7]

CC=O
inactive: activation [8] -1.84% | Potency [9] | Potency [4] | Potency [5] | Potency [6] | Potency [7]

CCC(=O)OCCc1ccccc1
inactive: activation [8] 0.429% | Potency [9] | Potency [4] | Potency [5] | Potency [6] | Potency [7]

CCOP(=S)(OCC)SCSCC
-4.53%: max response [21]
inactive: Potency [10] | activation [8] 1.79% | activation [11] -1.34% | Potency [12] | Potency [9] | outcome [14] | outcome [15] | Potency [16] | outcome [17] | outcome [19] | Potency [20] | max response [22] -2.19% | activation [23] -1.47% | activation [24] 2.07% | max response [25] -0.311% | max response [26] 6.11% | max response [27] -10.1% | outcome [28] | Potency [4] | Potency [5] | Potency [6] | Potency [7] | max response [29] 5.3% | outcome [30]
-8.57%: max response [18]
1.66%: max response [13]
